Results: PubChem BioAssay (NCATS)
A number with no mark means an inactive call. Records with an inconclusive call do not appear. Where a call stands in place of a potency, no number is given. The source made the active and inactive calls. Unless noted, calls come from the whole dose curve; as a rule, active = well fitted curve in the direction sought with a large enough effect; inconclusive = small, poorly fitted or top-dose-only effect, or another doubt; inactive = no such curve, though single readings can be large; an effect the other way counts as inactive or inconclusive.

Tests used:
[1] = target: Lysosomal acid glucosylceramidase (Homo sapiens) (UniProt P04062); assay: Glucocerebrosidase-p2 (AID 348; in the data active = potency below about 10 µM; note: potency is the fitted concentration of half-maximal effect); conditions: purified GBA, blue fluorogenic substrate, 40 min
Chain of Lysosomal acid glucosylceramidase (Homo sapiens) (P04062 whole entry, looked up): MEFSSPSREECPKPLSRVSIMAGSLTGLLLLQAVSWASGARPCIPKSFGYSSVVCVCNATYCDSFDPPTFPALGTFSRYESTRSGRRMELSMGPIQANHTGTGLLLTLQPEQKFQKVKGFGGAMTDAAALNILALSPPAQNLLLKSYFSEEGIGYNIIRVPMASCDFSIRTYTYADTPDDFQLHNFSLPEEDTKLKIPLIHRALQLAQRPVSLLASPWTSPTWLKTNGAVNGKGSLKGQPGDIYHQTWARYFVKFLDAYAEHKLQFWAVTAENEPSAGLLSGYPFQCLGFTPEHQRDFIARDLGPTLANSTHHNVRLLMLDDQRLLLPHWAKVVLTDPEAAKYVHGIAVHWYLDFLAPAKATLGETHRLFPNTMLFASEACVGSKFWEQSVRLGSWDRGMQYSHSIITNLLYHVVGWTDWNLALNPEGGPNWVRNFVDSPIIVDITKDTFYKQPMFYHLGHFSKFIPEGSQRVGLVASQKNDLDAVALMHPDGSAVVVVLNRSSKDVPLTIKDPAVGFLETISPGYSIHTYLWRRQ
Method in brief: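 Normal human glucocerebrosidase (0.2 nM) with blue fluorogenic substrate (80 uM final) in citrate/phosphate pH 5.9 with 10mM sodium taurocholate, 0.01% tween-20; 40 min RT, NaOH/glycine stop; fluorescence Ex 365/Em 440; AC50 from a titration from 0.6 nM upwards.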

[2] = AP1 Signaling Pathway (AID 357; active = well fitted curve in either direction with a large enough effect, not every such curve was filed as active;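 note: ME-180 reporter cells stimulated with EGF at its EC50 level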); conditions: ME-180 AP-1-bla reporter, EGF-induced, beta-lactamase ratio, 5 h; at 7.69 µM (top of the series) unless noted
Method in brief: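 In this screen, ME-180 cells in Opti-MEM with 0.5% dialyzed FBS received EC50 EGF and compound titrations for 5 h. AP-1 reporter beta-lactamase was detected via CCF4 ratio, giving AC50 for positive and negative modulators.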

[3] = NFAT Signaling Pathway (AID 444; active = well fitted curve in either direction with a large enough effect, not every such curve was filed as active;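 note: carbachol stimulus at about its EC50 of 1 µM final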); conditions: Jurkat NFAT-bla M1, carbachol, beta-lactamase ratio, 5 h; at 7.69 µM (top of the series) unless noted
Method in brief: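 Jurkat cells carrying an NFAT-driven β-lactamase reporter and co-transfected muscarinic M1 receptor were treated with compound plus carbachol (1 uM final, an EC50 level) for 5 h at 37 °C. CCF4 loading followed for 1 h at RT; 460/530 nm ratio gave %activity.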

[4] = target: Glucocorticoid receptor (Homo sapiens) (UniProt P04150); assay: GR-GFP Redistribution (AID 450;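 active = compounds whose dose series gives a full or clear partial fitted curve of increased nuclear translocation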; note: potency is the fitted concentration of half-maximal effect); conditions: U2OS GR-GFP nuclear translocation, laser cytometry, 2 h
Chain of Glucocorticoid receptor (Homo sapiens) (P04150 whole entry, looked up, the tested form may be a part): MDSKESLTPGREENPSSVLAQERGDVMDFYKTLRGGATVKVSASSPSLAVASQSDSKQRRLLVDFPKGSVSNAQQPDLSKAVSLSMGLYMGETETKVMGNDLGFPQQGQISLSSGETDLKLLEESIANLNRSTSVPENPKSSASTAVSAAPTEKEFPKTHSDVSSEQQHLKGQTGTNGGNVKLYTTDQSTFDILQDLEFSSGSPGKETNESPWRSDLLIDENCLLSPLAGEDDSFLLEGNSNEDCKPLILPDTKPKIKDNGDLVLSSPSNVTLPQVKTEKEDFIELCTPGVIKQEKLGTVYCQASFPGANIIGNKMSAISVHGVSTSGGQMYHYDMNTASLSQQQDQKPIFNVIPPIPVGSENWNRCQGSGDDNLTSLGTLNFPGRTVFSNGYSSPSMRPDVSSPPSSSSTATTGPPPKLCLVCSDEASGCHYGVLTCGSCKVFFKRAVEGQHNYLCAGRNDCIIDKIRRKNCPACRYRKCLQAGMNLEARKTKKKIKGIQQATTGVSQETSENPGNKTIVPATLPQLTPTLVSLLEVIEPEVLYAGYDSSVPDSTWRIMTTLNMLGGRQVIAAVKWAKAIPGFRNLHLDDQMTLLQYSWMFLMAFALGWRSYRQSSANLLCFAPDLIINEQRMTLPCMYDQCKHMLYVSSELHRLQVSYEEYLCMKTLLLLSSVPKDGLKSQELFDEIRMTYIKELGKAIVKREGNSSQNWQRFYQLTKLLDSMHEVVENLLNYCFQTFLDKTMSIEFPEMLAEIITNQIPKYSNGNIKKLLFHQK

[5] = target: Glucocorticoid receptor (Homo sapiens) (UniProt P04150); assay: GR-EFC Redistribution (AID 451; calls by dose curve; note: potency is the fitted concentration of half-maximal effect); conditions: CHO-K1 GR-EFC translocation, beta-gal luminescence, 2 h
Method in brief: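 CHO-K1 cells stably expressing nuclear-localized β-gal enzyme acceptor and GR fused C-terminally to the enzyme donor fragment; ligand-driven nuclear translocation restores β-gal by complementation. Compounds titrated up to 46 uM final, 2 h at 37 °C; luminescence read.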

[6] = target: Mitogen-activated protein kinase 10 (Mus musculus) (UniProt Q61831); assay: JNK3 AlphaScreen Assay (AID 530; active = well fitted curve in either direction with a large enough effect, not every such curve was filed as active;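 note: kinase came from lysate of stimulated human HepG2 cells; signal reports phosphorylation of biotinylated GST-cJun 1-79 at Ser73 with 10 µM ATP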); conditions: JNK3 lysate, c-Jun phosphorylation; series mostly up to 57.1 µM
Method in brief: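 Biotinylated GST-cJun(1-79) served as substrate for JNK3 in HepG2 lysates stimulated with IL-1beta and TNF-alpha. ATP was 10 uM final, pH 7.6. Ser73 phosphorylation was quantified by AlphaScreen (680 nm excitation).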

[7] = target: 3',5'-cyclic-AMP phosphodiesterase 4B (Homo sapiens) (UniProt Q07343); assay: qHTS Assay for Inhibitors of PDE-IV (AID 607; active = well fitted activation curve with a large enough effect in the main read-out, with a control signal flat, not every such curve was filed as active); conditions: HEK293 ACTOne CNG channel cells, membrane potential fluorescence; series mostly up to 22.9 µM
Chain of 3',5'-cyclic-AMP phosphodiesterase 4B (Homo sapiens) (Q07343 whole entry, looked up): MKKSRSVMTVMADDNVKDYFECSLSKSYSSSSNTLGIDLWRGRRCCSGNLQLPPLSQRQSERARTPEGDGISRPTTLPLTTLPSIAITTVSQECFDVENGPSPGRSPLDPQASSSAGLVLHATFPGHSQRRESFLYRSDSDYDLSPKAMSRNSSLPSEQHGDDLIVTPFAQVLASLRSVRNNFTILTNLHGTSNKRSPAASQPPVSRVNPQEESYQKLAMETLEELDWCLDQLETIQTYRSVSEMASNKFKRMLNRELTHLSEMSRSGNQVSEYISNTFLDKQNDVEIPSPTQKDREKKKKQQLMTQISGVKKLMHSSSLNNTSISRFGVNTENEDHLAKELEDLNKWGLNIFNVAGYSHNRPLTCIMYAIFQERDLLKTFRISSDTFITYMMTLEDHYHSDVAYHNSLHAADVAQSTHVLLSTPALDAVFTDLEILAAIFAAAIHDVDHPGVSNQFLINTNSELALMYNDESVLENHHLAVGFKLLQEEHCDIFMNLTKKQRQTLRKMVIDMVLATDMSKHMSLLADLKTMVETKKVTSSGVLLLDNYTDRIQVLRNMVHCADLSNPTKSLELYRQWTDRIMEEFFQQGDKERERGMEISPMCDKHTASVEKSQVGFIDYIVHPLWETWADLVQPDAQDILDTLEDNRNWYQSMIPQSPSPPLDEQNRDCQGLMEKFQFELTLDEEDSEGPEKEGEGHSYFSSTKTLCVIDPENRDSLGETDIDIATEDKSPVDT
Method in brief: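 Cell-based read-out of cAMP via a modified cyclic nucleotide-gated channel and membrane potential dye (535/590 nm) in HEK293 cells expressing PDE4 endogenously. Compounds tested up to 22.9 uM final; 100 uM RO 20-1724 reference.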

[8] = target: Dual specificity protein kinase CLK4 (Homo sapiens) (UniProt Q9HAZ1); assay: qHTS Assay for Inhibitors of CDC-like Kinase 4 (Kinase-Glo Assay) (AID 1770); conditions: recombinant Clk4, Kinase-Glo ATP depletion luminescence; series mostly up to 66.7 µM; note: nearly all actives have a fitted effect of over 65% in size; note: potency is the fitted concentration of half-maximal effect
Chain of Dual specificity protein kinase CLK4 (Homo sapiens) (Q9HAZ1 whole entry, looked up): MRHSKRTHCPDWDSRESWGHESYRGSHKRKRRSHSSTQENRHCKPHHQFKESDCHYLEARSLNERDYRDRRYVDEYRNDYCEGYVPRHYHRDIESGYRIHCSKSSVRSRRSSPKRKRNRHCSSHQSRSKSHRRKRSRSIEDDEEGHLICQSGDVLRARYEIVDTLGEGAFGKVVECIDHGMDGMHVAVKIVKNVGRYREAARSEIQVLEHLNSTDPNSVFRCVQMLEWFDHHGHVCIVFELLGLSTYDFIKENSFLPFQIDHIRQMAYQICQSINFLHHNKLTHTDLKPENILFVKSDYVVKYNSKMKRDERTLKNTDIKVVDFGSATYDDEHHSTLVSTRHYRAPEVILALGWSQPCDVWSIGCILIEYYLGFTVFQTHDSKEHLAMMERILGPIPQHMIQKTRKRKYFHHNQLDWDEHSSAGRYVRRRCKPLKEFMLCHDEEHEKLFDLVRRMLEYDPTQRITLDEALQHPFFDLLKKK
Method in brief: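 Luminescent ATP-depletion read-out (Kinase-Glo) after 4.5 h room-temperature reaction of Clk4 (25 nM final) with RS peptide (100 uM) and ATP (1 uM), pH 7.5 Tris buffer with MgCl2 and DTT.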

[9] = target: Dual specificity protein kinase CLK4 (Homo sapiens) (UniProt Q9HAZ1); assay: qHTS Assay for Inhibitors of CDC-like Kinase 4 (ADP-Glo Assay) (AID 1771); conditions: recombinant CLK4, ADP-Glo luminescence; series mostly up to 80 µM; note: nearly all actives have a fitted effect of over 70% in size; note: potency is the fitted concentration of half-maximal effect
Method in brief: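 25 nM Clk4, 100 uM RS peptide, 1 uM ATP (final); 2 mM MgCl2, 0.5 mM EGTA, 2.5 mM DTT, 0.01% Triton X-100; 1 hr RT. ADP-Glo readout: ATP depletion 45 min, conversion/luciferase 30 min, luminescence.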

[10] = target: Dual specificity protein kinase CLK4 (Homo sapiens) (UniProt Q9HAZ1); assay: qHTS Assay for Inhibitors of CDC-like Kinase 4 (ADP-FP Assay) (AID 1795); conditions: Transcreener ADP fluorescence polarization; series mostly up to 50 µM; note: nearly all actives have a fitted effect of over 60% in size; note: potency is the fitted concentration of half-maximal effect;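 for activity change, negative = inhibition: recombinant human CLK4 phosphorylating RS repeat peptide at 1 µM ATP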
Method in brief: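 Kinase activity was measured as ADP production using Transcreener orange tracer (4 nM) and ADP antibody (1 ug/mL) fluorescence polarization, with ADP calculated from a calibration curve. The 1 h reaction contained 6.25 nM Clk4, 1 uM ATP and 100 uM RS peptide at pH 7.5 with Mg2+.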

[11] = Primary qHTS for small molecule stabilizers of the endoplasmic reticulum resident proteome: Secreted ER Calcium Modulated Protein (SERCaMP) assay (AID 1508630); conditions: SH-SY5Y GLuc-SERCaMP (Gaussia luciferase released on ER calcium loss) secretion, thapsigargin, luminescence; series mostly up to 38.4 µM
Method in brief: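 The SH-SY5Y reporter protocol was run at 3 concentrations up to 38.3 uM (primary) or 11 concentrations (follow-up): 16 h compound, 100 nM thapsigargin for 4 h, then extracellular luciferase luminescence.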

[12] = Stat Signaling Pathway (AID 446; active = well fitted curve in either direction with a large enough effect, not every such curve was filed as active;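 note: ME-180 cervical cancer cells given 40 pM IL-6 alongside compound; SIE-controlled beta-lactamase reporter measured as 460/530 nm FRET emission ratio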); conditions: ME-180 SIE beta-lactamase reporter, IL-6 stimulated, 5 h; at 7.69 µM (top of the series) unless noted
Method in brief: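 FRET read-out (405 nm excitation, 460/530 nm emission) of a beta-lactamase reporter under a STAT-inducible element in ME-180 cervical carcinoma cells. Cells with compound receive 40 pM IL-6 for 5 h. Values are normalised to AC90 stimulation and AC90 JAK-inhibitor controls.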

[13] = target: Ubiquitin carboxyl-terminal hydrolase 1 (Homo sapiens) (UniProt O94782); assay: Inhibitors of USP1/UAF1: Pilot qHTS (AID 504865); conditions: purified USP1/UAF1, Ub-rhodamine cleavage fluorescence; series mostly up to 54.9 µM;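 note: rhodamine fluorescence freed from ubiquitin-rhodamine substrate followed over time; top concentration of the series differs between compounds; nearly all actives have a fitted effect of over 35% in size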
Chain of Ubiquitin carboxyl-terminal hydrolase 1 (Homo sapiens) (O94782 whole entry, looked up): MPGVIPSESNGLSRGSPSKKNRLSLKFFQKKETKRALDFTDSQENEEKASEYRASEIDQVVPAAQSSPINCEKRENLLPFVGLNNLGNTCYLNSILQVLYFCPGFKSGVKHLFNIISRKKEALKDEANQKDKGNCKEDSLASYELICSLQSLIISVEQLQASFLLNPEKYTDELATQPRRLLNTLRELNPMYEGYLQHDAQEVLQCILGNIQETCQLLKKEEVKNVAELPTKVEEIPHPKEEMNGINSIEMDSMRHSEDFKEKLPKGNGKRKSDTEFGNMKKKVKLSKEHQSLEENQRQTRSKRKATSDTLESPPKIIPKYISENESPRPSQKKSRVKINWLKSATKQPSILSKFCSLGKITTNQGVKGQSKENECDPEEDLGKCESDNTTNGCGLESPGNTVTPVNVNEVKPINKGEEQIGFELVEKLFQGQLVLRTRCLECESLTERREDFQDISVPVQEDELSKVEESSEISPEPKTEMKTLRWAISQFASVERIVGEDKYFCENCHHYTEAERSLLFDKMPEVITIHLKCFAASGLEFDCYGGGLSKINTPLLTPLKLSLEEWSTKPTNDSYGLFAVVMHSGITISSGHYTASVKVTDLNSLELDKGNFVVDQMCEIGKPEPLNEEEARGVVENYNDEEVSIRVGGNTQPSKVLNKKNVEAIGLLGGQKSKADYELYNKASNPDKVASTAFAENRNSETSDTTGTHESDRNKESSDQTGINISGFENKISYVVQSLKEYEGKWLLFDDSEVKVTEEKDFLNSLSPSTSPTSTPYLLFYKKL
Method in brief: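 Deubiquitinase activity followed as kinetic rhodamine fluorescence release from 150 nM Ub-Rho. 1 nM USP1/UAF1 with compound, after 15 min room-temperature preincubation, in HEPES pH 7.8 buffer containing TCEP, EDTA, BSA and Tween-20.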

[14] = qHTS Assay for Identification of Small Molecule Agonists for Hypoxia Response Element Signaling Pathway (AID 914; active = well fitted activation curve with a large enough effect in the signal ratio, with a control signal flat, not every such curve was filed as active; the % refers to the signal ratio; note: potency is the fitted concentration of half-maximal effect); conditions: ME-180 (cervical carcinoma) HRE-bla reporter, beta-lactamase ratio, CoCl2, 17 h; activation: hits give high values
Method in brief: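 In Opti-MEM containing 0.5% dialyzed FBS and 10 mM HEPES, ME-180 HRE-bla cells received a compound titration and EC50 CoCl2. They were incubated 17 hours, then CCF4-loaded 2.5 hours at room temperature before ratio reading.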

[15] = target: Cytochrome P450 1A2 (Homo sapiens) (UniProt P05177); assay: p450-cyp1a2 (AID 410; calls by dose curve; note: potency is the fitted concentration of half-maximal effect); conditions: recombinant CYP1A2, luciferin-ME demethylation, luminescence; series mostly up to 57 µM
Chain of Cytochrome P450 1A2 (Homo sapiens) (P05177 whole entry, looked up): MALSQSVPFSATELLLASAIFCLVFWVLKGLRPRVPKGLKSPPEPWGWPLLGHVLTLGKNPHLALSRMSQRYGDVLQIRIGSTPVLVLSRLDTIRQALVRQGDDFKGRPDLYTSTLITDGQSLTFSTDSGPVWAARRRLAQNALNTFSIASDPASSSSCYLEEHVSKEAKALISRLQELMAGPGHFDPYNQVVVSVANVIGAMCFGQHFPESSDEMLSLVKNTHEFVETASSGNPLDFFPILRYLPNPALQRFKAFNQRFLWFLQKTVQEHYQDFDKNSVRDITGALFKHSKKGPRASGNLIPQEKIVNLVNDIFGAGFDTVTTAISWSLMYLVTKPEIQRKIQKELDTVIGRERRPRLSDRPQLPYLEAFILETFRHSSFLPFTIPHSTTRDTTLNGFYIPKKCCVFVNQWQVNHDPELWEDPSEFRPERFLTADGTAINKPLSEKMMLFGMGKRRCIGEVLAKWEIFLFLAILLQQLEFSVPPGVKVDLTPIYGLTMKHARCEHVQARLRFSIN
Method in brief: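 20nM CYP1A2, 100uM Luciferin-ME (=Km), 100mM KPO4; cpd 10 min RT; +NADPH regen, 60 min RT; stop/detect 20 min; luminescence. Normalized to furafylline 57 uM = full inhibition.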

[16] = target: Cytochrome P450 3A4 (Homo sapiens) (UniProt P08684); assay: qHTS Assay for Activators of Cytochrome P450 3A4 (AID 885); conditions: recombinant CYP3A4, Luciferin-PPXE luminescence, 60 min; series mostly up to 57.1 µM; note: nearly all actives have a fitted effect of over 65% in size
Chain of Cytochrome P450 3A4 (Homo sapiens) (P08684 whole entry, looked up): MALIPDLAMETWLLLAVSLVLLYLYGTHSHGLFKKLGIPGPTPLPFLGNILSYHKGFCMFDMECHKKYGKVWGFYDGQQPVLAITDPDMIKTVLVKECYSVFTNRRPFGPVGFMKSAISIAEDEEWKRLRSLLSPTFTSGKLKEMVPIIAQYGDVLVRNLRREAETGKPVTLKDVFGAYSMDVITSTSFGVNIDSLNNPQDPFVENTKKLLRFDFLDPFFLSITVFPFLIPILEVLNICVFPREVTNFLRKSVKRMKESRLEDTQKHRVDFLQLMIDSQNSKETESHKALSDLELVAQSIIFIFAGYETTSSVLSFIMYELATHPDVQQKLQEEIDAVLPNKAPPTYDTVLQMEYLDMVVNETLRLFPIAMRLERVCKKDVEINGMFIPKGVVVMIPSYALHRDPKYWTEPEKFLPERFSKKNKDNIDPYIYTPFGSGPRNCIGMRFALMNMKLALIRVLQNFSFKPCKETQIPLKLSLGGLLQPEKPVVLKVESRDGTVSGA
Method in brief: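 Luminescent readout of luciferin formed from 25 uM Luciferin-PPXE (KM level) by 20 nM CYP3A4 in 200 mM KPO4, with 60 min NADPH-driven reaction at room temperature after 10 min compound exposure. Ketoconazole (57 uM) defined 100% inhibition.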

[17] = target: Cytochrome P450 2C19 (Homo sapiens) (UniProt P33261); assay: qHTS Assay for Inhibitors and Substrates of Cytochrome P450 2C19 (AID 899); conditions: recombinant CYP2C19, luciferin-H EGE luminescence; series mostly up to 57.1 µM; note: potency is the fitted concentration of half-maximal effect; nearly all actives have a fitted effect of over 60% in size
Chain of Cytochrome P450 2C19 (Homo sapiens) (P33261 whole entry, looked up): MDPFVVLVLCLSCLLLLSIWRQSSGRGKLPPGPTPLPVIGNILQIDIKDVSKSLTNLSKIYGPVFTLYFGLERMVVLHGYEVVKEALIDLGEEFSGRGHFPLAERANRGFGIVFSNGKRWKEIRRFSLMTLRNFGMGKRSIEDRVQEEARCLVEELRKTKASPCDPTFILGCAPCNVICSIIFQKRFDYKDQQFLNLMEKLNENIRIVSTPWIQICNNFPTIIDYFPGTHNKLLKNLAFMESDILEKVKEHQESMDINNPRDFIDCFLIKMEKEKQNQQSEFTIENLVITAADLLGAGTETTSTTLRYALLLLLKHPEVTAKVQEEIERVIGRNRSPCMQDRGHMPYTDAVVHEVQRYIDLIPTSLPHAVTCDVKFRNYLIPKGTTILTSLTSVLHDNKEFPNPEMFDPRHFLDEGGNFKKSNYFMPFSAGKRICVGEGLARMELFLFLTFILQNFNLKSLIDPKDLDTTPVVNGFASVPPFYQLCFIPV
Method in brief: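 In 50mM KPO4, the reaction held 5nM enzyme and KM-level (10uM) Luciferin-H EGE; it ran 60 min at 37C after NADPH regeneration and a 10 min compound preincubation. Luminescence values were scaled to 57uM ketoconazole as complete inhibition.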

SMILES	Potency [1] [µM]	activity change, negative = inhibition [2] [%]	activity change, negative = inhibition [3] [%]	Potency [4] [µM]	Potency [5] [µM]	Potency [6]	Potency [7]	Potency [8]	Potency [9]	Potency [10]	outcome [11]	activity, negative = inhibition [12] [%]	Potency [13]	Potency [14]	Potency [15]	Potency [16]	Potency [17]
CN(C)c1ncc2nc(-c3cc(F)cc(F)c3)c(=O)n(C)c2n1	> 11.4	13.4	2.93	> 9.22	> 46	inactive	inactive	inactive	inactive	inactive	inactive						
O=c1c(CCc2ccccc2)nc2cnc(N3CCOCC3)nc2n1C1CC1	> 11.4	-19.2	4.06		> 46	inactive		inactive	inactive	inactive	inactive	3.71	inactive				
CCNc1ncc2nc(-c3cc(F)cc(F)c3)c(=O)n(Cc3ccc(F)cc3)c2n1	> 11.4	20.2	28.9		> 46	inactive	inactive	inactive	inactive	inactive	inactive		inactive	2 µM (active)			
Fc1ccc(Nc2ncnc3ccc(-c4ccoc4)cc23)cc1	> 11.4		10.4	> 46	> 46	inactive		0.631 µM (active)	0.708 µM (active)	0.355 µM (active)	inactive	-22.9	inactive		1 µM (active)	inactive	
COc1cccc(Nc2ncc3nc(-c4ccc(Cl)cc4)c(=O)n(C[C@H]4CCCO4)c3n2)c1	> 11.4	-20.5	2.35	> 9.22	> 46	inactive	inactive	inactive	inactive	inactive	inactive	4.74				inactive	
O=c1c(CCc2ccccc2)nc2cncnc2n1Cc1ccccc1Cl	> 11.4		-6.53		> 46	inactive		inactive	inactive	inactive	inactive	-12.1	inactive		12.6 µM (active)	inactive	5.01 µM (active)
c1ccc(Nc2ncnc3ccc(-c4ccoc4)cc23)cc1	> 11.4		14.5	> 46	> 46	inactive	inactive	0.708 µM (active)	0.631 µM (active)	0.447 µM (active)	inactive	-4.75	inactive		1.58 µM (active)	inactive	2 µM (active)
COc1cccc(-c2ccc3ncnc(N(C)C)c3c2)c1	> 11.4		27.5	> 46	> 46	inactive	inactive	4.47 µM (active)	3.16 µM (active)	2.51 µM (active)	inactive	-13.9	inactive		0.794 µM (active)	inactive	3.16 µM (active)
COCCn1c(=O)c(-c2ccc(OC)cc2)nc2cnc(OCc3ccccc3)nc21	> 11.4	-11.8		> 9.22	> 46	inactive		inactive	inactive	inactive	inactive	7.46	inactive			inactive	
CN(C)c1ncc2nc(-c3cccs3)c(=O)n(Cc3cccs3)c2n1	> 11.4	21.5		> 9.22	> 46	inactive	inactive	inactive	inactive	inactive	inactive		inactive			inactive	
COCCn1c(=O)c(CCc2ccccc2)nc2cnc(Nc3ccccc3)nc21	> 11.4	16.9	10.5	> 9.22	> 46	inactive		inactive	inactive	inactive	inactive		inactive				
N#CCCn1c(=O)c(-c2cccs2)nc2cnc(Nc3ccccc3)nc21	> 11.4		-22.7	> 9.22	> 46	inactive	inactive	inactive	inactive	inactive	inactive	-25	inactive		5.01 µM (active)	inactive	
CC(=O)NCCNc1nc(-c2ccc(C(=O)N(C)C)cc2)nc2ccccc12	> 11.4		9.74	> 46	> 46	inactive	inactive	inactive	inactive	inactive	inactive	11.4	inactive		inactive		
COc1ccc(CNc2nc(-c3ccc(N(C)C)cc3)nc3ccccc23)c(OC)c1	> 11.4	5.6		> 46	> 46	inactive	inactive	inactive	inactive	inactive	inactive	23.2	inactive			inactive	
